In PubChem BioAssay:
Where “and” joins values, the source holds several entries; their conditions need not be identical. Equal entries are not always repeated.

Assay: growth inhibition, single agent and combos, cell-based, chromothripsis tumors, cisplatin or BGB combos (AID 1671450);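 also: cells exposed to compound for four days; 0% = vehicle DMSO and 100% = cell killing by high DMSO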
Settings: HDN33 neuroblastoma cells, single agent, at 5 µM, stronger effect = higher value

| SMILES | inhibition |
| --- | --- |
| COc1cc([C@@H]2c3cc4c(cc3[C@@H](O[C@@H]3O[C@@H]5CO[C@@H](c6cccs6)O[C@H]5[C@H](O)[C@H]3O)[C@H]3COC(=O)[C@H]23)OCO4)cc(OC)c1O | 88% and 95.5% |
| COc1cc(NS(C)(=O)=O)ccc1Nc1c2ccccc2nc2ccccc12 | 88.6% and 78.5% |
| N=c1ccn2c(n1)O[C@H]1[C@H](O)[C@@H](CO)O[C@H]12 | 81.4% |

Assay: growth inhibition, single agents and combos, ICB984, cell-based, cisplatin or BGB combos, synergistic combos for chromothripsis tumors (AID 1671451);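 also: cells exposed for 96 hours before readout; 0% = vehicle DMSO and 100% = killing by high DMSO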
Settings: ICB984 medulloblastoma cells, drug combinations, BGB IC20 combo, at 0.005 µM, stronger effect = higher value

| SMILES | inhibition |
| --- | --- |
| COc1cc([C@@H]2c3cc4c(cc3[C@@H](O[C@@H]3O[C@@H]5CO[C@@H](c6cccs6)O[C@H]5[C@H](O)[C@H]3O)[C@H]3COC(=O)[C@H]23)OCO4)cc(OC)c1O | 20.5% and 3.66% |
| COc1cc(NS(C)(=O)=O)ccc1Nc1c2ccccc2nc2ccccc12 | -6.17% and -3.09% |
| N=c1ccn2c(n1)O[C@H]1[C@H](O)[C@@H](CO)O[C@H]12 | -16.9% |
